L3MBTL1 block: L3MBTL1 (human) inhibition | actives 0.66% (n = 230,000) | Potency, µM (highest dose often 57.1 µM), most hits filed as inhibitors | AlphaScreen L3MBTL1–H3K9me1 peptide binding | Q9Y468; also: nearly all actives have a fitted effect of over 60% in size
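L3MBTL1 50 nM + b-AHA-H3(1-15)K9me1 75 nM, 30 min RT; compound added, 30 min RT; streptavidin donor/Ni-chelate acceptor beads 10 ug/mL each final, 30 min RT dark; AlphaScreen read.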
POLI inh: DNA polymerase iota (human) inhibition | Pol iota fluorescent replication assay, 10 min | actives 1% (n = 390,000) | Q9UNA4 | Potency, µM (series often up to 115 µM), hits mostly inhibitors
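Pol iota at 10 nM preincubated 15 min with compounds at room temperature; reaction started with fluorescent substrate, 50 nM final. Fluorescence read kinetically at 0 and 10 min; buffer-only wells as negative control.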
POLK inh: inhibitors of human DNA polymerase kappa. purified Pol kappa, fluorescent DNA synthesis assay, 10 min. Potency, µM (highest dose often 107 µM), actives largely listed as inhibitors. actives 0.53% (n = 400,000)
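Pol kappa 10 nM + cpd, 15 min RT; start w/ substrate 50 nM final; fluorescence kinetic read, 0 and 10 min. Neg ctrl: buffer, no enzyme.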
Pol eta inh: inhibitors of human DNA polymerase eta; recombinant Pol eta, fluorescent DNA replication assay; Potency, µM (highest dose often 114 µM), actives largely listed as inhibitors; actives 1.2% (n = 390,000)
Target sequence (Q9Y253 whole entry, looked up): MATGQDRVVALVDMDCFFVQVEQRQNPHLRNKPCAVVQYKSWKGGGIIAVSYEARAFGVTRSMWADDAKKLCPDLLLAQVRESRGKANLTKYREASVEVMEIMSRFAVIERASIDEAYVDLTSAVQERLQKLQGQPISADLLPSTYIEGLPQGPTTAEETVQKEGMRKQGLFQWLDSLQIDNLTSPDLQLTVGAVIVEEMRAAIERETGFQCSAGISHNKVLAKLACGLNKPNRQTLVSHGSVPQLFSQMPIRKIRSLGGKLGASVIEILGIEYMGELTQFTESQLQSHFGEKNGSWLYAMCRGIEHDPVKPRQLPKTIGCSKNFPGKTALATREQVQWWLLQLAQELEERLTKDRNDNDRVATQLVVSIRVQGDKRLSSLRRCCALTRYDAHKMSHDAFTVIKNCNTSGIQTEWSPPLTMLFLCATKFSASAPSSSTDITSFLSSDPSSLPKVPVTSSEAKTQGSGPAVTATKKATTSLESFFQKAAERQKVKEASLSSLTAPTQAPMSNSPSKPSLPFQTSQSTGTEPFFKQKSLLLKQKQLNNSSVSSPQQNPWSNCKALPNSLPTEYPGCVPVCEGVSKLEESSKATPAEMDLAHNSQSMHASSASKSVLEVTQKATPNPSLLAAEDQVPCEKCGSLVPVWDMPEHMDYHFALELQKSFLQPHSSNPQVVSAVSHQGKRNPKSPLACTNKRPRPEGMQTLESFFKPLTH
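Pol eta (10 nM) was preincubated with compounds for 15 min at room temperature, after which fluorescent replication substrate (50 nM final) was added to start the reaction. Fluorescence was read kinetically at 0 and 10 min.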
POLB inh: inhibitors of human DNA polymerase beta | P06746 | Pol beta primer extension/strand displacement, fluorescence kinetic | Potency, µM (doses to about 114 µM), most hits filed as inhibitors | actives 1.3% (n = 340,000)
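Homogeneous kinetic assay of primer extension and strand displacement by 10 nM Pol beta, preincubated 15 min at room temperature with compound before 50 nM substrate (final) was added. Read at 0 and 10 min; four-parameter Hill fit.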
Of the large screens only hits and unclear results are named; the others gave an inactive call. An excerpt weighted towards active compounds, which were near 2.4% of everything screened. Calls follow the shape of the dose curve; as a rule, active = well fitted curve in the direction sought with a large enough effect; inconclusive = small, poorly fitted or top-dose-only effect, or another doubt; inactive = no such curve, though single readings can be large; an effect the other way counts as inactive or inconclusive.

CCc1ccc2[nH]c(=O)c(CN(Cc3cccnc3)Cc3nnnn3Cc3ccccc3)cc2c1	none (no result: L3MBTL1 block, Pol eta inh, POLB inh)
COc1ccc(-n2nc(C(=O)NCC(=O)Nc3cccc(Cl)c3)c3ccccc3c2=O)cc1OC	Pol eta inh inconclusive, POLB inh 25µM (no result: L3MBTL1 block)
Cc1ccc(Sc2ccccc2CN(C)C)c(N)c1	none (no result: L3MBTL1 block, POLI inh, Pol eta inh, POLB inh)
CN(C)c1ccc(NC(=O)CSc2nc3c(c(=O)[nH]2)CCCC3)cc1	L3MBTL1 block inconclusive, POLI inh inconclusive, POLK inh inconclusive, Pol eta inh 79µM, POLB inh inconclusive
Cc1ccc(-c2nc(-c3cc4cc(Cl)ccc4oc3=O)sc2C)cc1	none (no result: L3MBTL1 block, Pol eta inh, POLB inh)
O=C(O)c1ccc(N=Cc2c(O)ccc3ccccc23)cc1	POLI inh 13µM
Cc1csc(N2CCN(c3cc4nc(-c5ccncc5)[nH]c4cc3Cl)CC2)n1	POLI inh inconclusive, POLB inh 35µM
C=CC(=O)Oc1ccc(N2Cc3ccccc3C2=O)cc1	POLI inh 39.8µM, Pol eta inh 31.6µM (no result: L3MBTL1 block, POLB inh)
CCOc1ccc(NC(=O)c2c(NCc3sccc3C)sc3c2CCCCC3)cc1	POLI inh inconclusive, POLB inh inconclusive (no result: L3MBTL1 block)
COc1cc(O)c(CC=C(C)C)c(O)c1C(=O)CCc1ccc(O)cc1	none (no result: L3MBTL1 block)
COc1ccc2nc(NNC(=O)c3cc(=O)c4ccccc4o3)sc2c1	Pol eta inh 79µM, POLB inh inconclusive
CC(=O)N(C1=C(O)c2ccccc2C(=O)C1=O)C1CCCCC1	none
Cc1ccc(S(=O)(=O)N2CCCCC2)cc1C(=O)Nc1ncn[nH]1	POLB inh 25µM (no result: POLI inh, POLK inh, Pol eta inh)
Fc1ccc(N2CCN(c3nc(CN4CCOCC4)nc4scc(-c5ccccc5)c34)CC2)cc1	L3MBTL1 block 16µM
c1ccc2c(c1)nc1n2CCS1	POLK inh 89.1µM (no result: L3MBTL1 block)
CCOC(=O)c1c(NC(=O)C2CC(Cl)=CCC2C(=O)O)sc2c1CCCCC2 (configuration not stated)	POLB inh 35.5µM (no result: L3MBTL1 block)
Cc1ccc(NC(=O)CSc2nc3nc(C)cc(C)c3c(=O)[nH]2)cc1	Pol eta inh inconclusive, POLB inh 45µM (no result: L3MBTL1 block)
Nn1cc(Br)c(=O)[nH]c1=O	none (no result: L3MBTL1 block, POLI inh, Pol eta inh, POLB inh)
COC(=O)c1ccc(CSc2nc3c([nH]c4ccccc43)c(=O)n2-c2cc(C)cc(C)c2)o1	POLB inh inconclusive (no result: L3MBTL1 block)
Cc1ccccc1NC(=O)CSc1n[nH]c(-c2ccco2)n1	none
CN(Cc1ccsc1)C(=O)Cn1cc(Br)ccc1=O	POLI inh 22µM (no result: L3MBTL1 block)
CC1=NN(c2ccccc2)C(=O)/C1=C/C=C/c1ccccc1	L3MBTL1 block inconclusive, Pol eta inh 15.8µM
NCCCC[C@H](NC(=O)[C@H](Cc1c[nH]c2ccccc12)NC(=O)[C@H](CC(=O)O)NC(=O)[C@H](Cc1cnc[nH]1)NC(=O)[C@H](CO)NC(=O)[C@H](Cc1c[nH]c2ccccc12)NC(=O)[C@H](Cc1cnc[nH]1)NC(=O)[C@@H]1CCC(=O)N1)C(=O)N1CCC[C@H]1C(=O)NCC(N)=O	none (no result: L3MBTL1 block, POLI inh, Pol eta inh, POLB inh)
O=C(CSc1ccc(Cl)cc1)Nc1cccc(-c2nc3ccccc3[nH]2)c1	POLI inh inconclusive, Pol eta inh inconclusive
C/C(=N\NC(=O)c1cccc(N/N=C(\C)c2cc(O)ccc2O)c1)c1cc(O)ccc1O	L3MBTL1 block 28µM, Pol eta inh inconclusive
COc1ccc(OCC(=O)Nc2cccc(-c3nc4ccccc4o3)c2)cc1	POLI inh inconclusive, POLB inh inconclusive (no result: L3MBTL1 block)
CCN(Cc1ccccc1)C(=O)Cn1c(=O)n(-c2ccc(Cl)cc2)c(=O)c2c(C)c(C)sc21	none (no result: L3MBTL1 block)
Cc1oc(C(=O)O)cc1COc1ccc2c(C)cc(=O)oc2c1	Pol eta inh 22µM, POLB inh inconclusive
CC(=O)C(=O)O	none (no result: L3MBTL1 block, POLI inh, Pol eta inh, POLB inh)
Cc1ccc(C(=O)Nc2cc(-c3nc4ncccc4o3)ccc2C)c(C)c1	Pol eta inh 79µM (no result: L3MBTL1 block)
CN(CCCc1cnc[nH]1)C(=S)NCCCN(Cc1ccc(Cl)cc1)c1ccc(Br)cn1	POLI inh inconclusive (no result: L3MBTL1 block, Pol eta inh, POLB inh)
CCCCNc1cc(N2CCN(C3CCCCC3)CC2)c2noc3c2c1C(=O)c1ccccc1-3	none (no result: L3MBTL1 block)
O=C(/C=C/c1ccco1)NCCc1ccc(F)cc1	POLI inh 20µM, Pol eta inh inconclusive, POLB inh 25µM (no result: L3MBTL1 block)
Cc1nc(NC(=O)c2ccccc2)sc1-c1cc(C(=O)O)nn1Cc1ccccc1	none (no result: L3MBTL1 block, POLI inh, POLK inh, POLB inh)
O=C(CSc1nnc(-c2ccco2)c(-c2ccco2)n1)Nc1ccccc1	L3MBTL1 block 4µM, POLI inh 5µM, POLK inh 20µM, Pol eta inh 2.8µM
CCOc1ccc(NC(=O)CN(C)Cc2cc(=O)n3c(-c4ccccc4)csc3n2)cc1OCC	L3MBTL1 block inconclusive, POLI inh inconclusive, POLB inh 25µM
CCCN1C(C)C(C(=O)OCC)=CN(Cc2cccc(I)c2)S1(=O)=O (configuration not stated)	none (no result: POLB inh)
Cc1cc(-c2ccccc2)nc(N/N=C/c2ccc(O)cc2)n1	Pol eta inh inconclusive (no result: POLB inh)
CCOC(=O)c1c(S(=O)(=O)NCC(=O)Nc2ccc(F)cc2C)c(C)n(C)c1C	Pol eta inh 79µM (no result: L3MBTL1 block)
CC1=CC(=O)C(C(C)C)=C/C1=C(\c1cc(C(C)C)c(OP(=O)(O)O)cc1C)c1ccccc1C(=O)O	Pol eta inh 79.4µM, POLB inh 50.1µM (no result: L3MBTL1 block)
O=C(c1ccc2c(c1)N(Cc1ccc(Cl)cc1)C(=O)c1ccccc1S2(=O)=O)N1CCCCCC1	POLB inh inconclusive (no result: L3MBTL1 block)
COc1ccc(/C=C2\SC(=O)N(CCc3nnc(N)s3)C2=O)cc1	POLI inh 20µM, POLK inh inconclusive, Pol eta inh 45µM, POLB inh inconclusive (no result: L3MBTL1 block)
O=c1oc2ccccc2cc1-c1csc(NN=C2CCCC2)n1	none
COc1ccc(-c2onc(C)c2C)cc1S(=O)(=O)Nc1ccc(OC(F)(F)F)cc1	none (no result: L3MBTL1 block)
CCOc1cc(/C=C(\C#N)C(N)=O)cc(CSc2ccccc2)c1O	none (no result: L3MBTL1 block, POLI inh, Pol eta inh, POLB inh)
O=C1/C(=C\c2ccco2)SC(=S)N1c1ccc(O)cc1	L3MBTL1 block inconclusive, POLI inh inconclusive, POLB inh 20µM
C/C(=N\NC(=O)c1cccc(N/N=C(\C)c2ccco2)c1)c1ccco1	POLI inh 45µM, POLK inh 89µM, Pol eta inh 22µM
Cn1ccc2cc(S(=O)(=O)N3CCC(C(=O)NCCc4ccccc4)CC3)ccc21	none (no result: L3MBTL1 block)
Cc1csc2nc(COc3ccccc3NC(=O)c3ccc(C(C)(C)C)cc3)cc(=O)n12	none (no result: L3MBTL1 block)
CC(=O)Nc1ccc(NC(=O)c2cc(S(=O)(=O)N3CCCCC3)ccc2C)cc1	POLI inh inconclusive (no result: POLB inh)
O=C1NC[C@@H](c2ccccc2)OC(=O)[C@@H](Cc2ccc(F)cc2)CC/C=C/C[C@H]1CC(=O)N(CCO)Cc1ccccc1	none (no result: POLB inh)
